Values without a mark were called inactive. The source made the active and inactive calls. Rule as the data show it, unless noted: active = inhibition above about 28%; inactive = the rest.
What was measured:
[1] = StAR promoter reporter inhibitors, counter-screen for LRH-1 inverse agonist project, cell-based, luminescence, high throughput (AID 651611); details: StAR promoter luciferase reporter counterscreen, at 3.6 µM, stronger effect = higher value
[2] = biological target: Nuclear receptor subfamily 5 group A member 2 (Homo sapiens) (UniProt O00482); assay: LRH-1 (NR5A2) inverse agonists, retest, confirmation, cell-based, luminescence (AID 651613; in the data active = inhibition above about 42%;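 also: HEK293T cells co-transfected with LRH-1 and StAR promoter luciferase reporter; 0% = vehicle wells and 100% = parental cells lacking receptor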); details: cell-based LRH-1 luciferase reporter, inverse agonism; at 3.6 µM; stronger effect = higher value
Sequence of Nuclear receptor subfamily 5 group A member 2 (Homo sapiens) (O00482 whole entry, looked up): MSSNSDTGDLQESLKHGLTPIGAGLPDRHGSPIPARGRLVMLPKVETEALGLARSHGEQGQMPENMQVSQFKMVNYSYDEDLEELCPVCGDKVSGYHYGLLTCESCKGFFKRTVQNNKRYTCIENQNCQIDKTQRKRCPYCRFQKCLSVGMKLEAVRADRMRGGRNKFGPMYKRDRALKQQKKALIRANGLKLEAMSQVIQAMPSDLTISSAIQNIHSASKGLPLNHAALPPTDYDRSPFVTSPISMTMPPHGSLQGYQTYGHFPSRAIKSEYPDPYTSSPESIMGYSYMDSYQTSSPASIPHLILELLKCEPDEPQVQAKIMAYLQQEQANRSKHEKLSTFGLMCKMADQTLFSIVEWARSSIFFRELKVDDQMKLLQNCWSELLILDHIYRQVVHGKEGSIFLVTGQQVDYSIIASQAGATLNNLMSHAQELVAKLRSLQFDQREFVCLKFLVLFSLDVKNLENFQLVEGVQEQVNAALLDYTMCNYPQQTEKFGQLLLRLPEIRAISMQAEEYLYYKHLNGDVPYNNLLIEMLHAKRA

[3] = biological target: Steroidogenic factor 1 (Homo sapiens) (UniProt Q13285); assay: SF1 (NR5A1) inverse agonists, counter-screen for LRH-1 inverse agonist project, cell-based, luminescence, high throughput (AID 651614; in the data active = inhibition above about 44%;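 also: cells cotransfected with StAR promoter reporter and SF1 expression vector; 0% = vehicle on cells with receptor and 100% = vehicle on cells lacking receptor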); details: cell-based SF1 luciferase reporter, at 3.6 µM, stronger effect = higher value
Sequence of Steroidogenic factor 1 (Homo sapiens) (Q13285 whole entry, looked up, the tested form may be a part): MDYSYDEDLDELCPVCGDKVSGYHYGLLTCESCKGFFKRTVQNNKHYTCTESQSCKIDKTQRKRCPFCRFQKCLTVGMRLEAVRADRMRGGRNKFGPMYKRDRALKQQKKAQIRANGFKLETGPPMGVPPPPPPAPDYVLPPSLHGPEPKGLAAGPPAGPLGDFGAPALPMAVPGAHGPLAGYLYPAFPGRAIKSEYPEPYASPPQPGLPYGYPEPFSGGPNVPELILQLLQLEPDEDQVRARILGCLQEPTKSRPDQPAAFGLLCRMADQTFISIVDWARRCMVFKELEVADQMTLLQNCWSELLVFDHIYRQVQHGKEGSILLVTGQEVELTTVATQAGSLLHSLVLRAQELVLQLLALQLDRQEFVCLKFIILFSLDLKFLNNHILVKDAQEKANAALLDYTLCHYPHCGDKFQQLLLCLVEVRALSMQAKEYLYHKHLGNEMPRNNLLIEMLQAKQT

[4] = VP16 transactivation reporter inhibitors, counter-screen for LRH-1 inverse agonist project, cell-based, luminescence, high throughput (AID 651615; in the data active = inhibition above about 33%); details: Gal4-VP16 luciferase reporter cells, at 3.6 µM, stronger effect = higher value

SMILES | inhibition [1] | inhibition [2] | inhibition [3] | inhibition [4]
COc1cccc(COC(=O)C2CC(=O)N(Cc3ccco3)C2)c1OC (stereo not drawn) | 12% | 30.3% | 31% | -7.19%
CCN(CC)C1Oc2cc3c(cc2C(c2cccc(OC)c2O)C1C)OCO3 (stereo not drawn) | 23.9% | 53.1% (active) | 72% (active) | 15.5%
COc1ccc(CCNC(=O)COC(=O)C23CC4CC(CC(Br)(C4)C2)C3)cc1 | 4.42% | 53.8% (active) | 53.9% (active) | 4.71%
COc1cccc(C(=O)COc2cccc(NC(=O)c3cccc([N+](=O)[O-])c3)c2)c1 | 14.4% | 62.4% (active) | 59.3% (active) | 2.28%
CC(=O)c1ccc(OC(C)C(=O)OCC(=O)NCCc2ccccc2)cc1 (stereo not drawn) | -2.97% | 47.1% (active) | 40.7% | 7.05%
O=[N+]([O-])c1ccc(/C=N/Nc2ccnc3cc(Cl)ccc23)o1 | -10.6% | 44% (active) | 40% | -10.5%
O=C(Nc1ccccc1C(=O)Nc1nccs1)c1ccccc1 | 15.4% | 52.8% (active) | 47.8% (active) | 2.34%
COC(=O)Cc1sc(-c2ccccn2)nc1-c1ccccc1 | 11.6% | 61.7% (active) | 58.9% (active) | -7.62%
O=C(CCl)N(c1ccc(Cl)cc1)c1c[nH]c2ccccc12 | 25.4% | 67.1% (active) | 58% (active) | 30.4%
CC(=O)COc1ccc2c(-c3cccc([N+](=O)[O-])c3)cc(=O)oc2c1 | 7.05% | 67.2% (active) | 51.8% (active) | 0.45%
CC(=O)N1CCN(c2ccc(Oc3ccc([N+](=O)[O-])c(C(F)(F)F)c3)cc2)CC1 | 30.3% (active) | 68.3% (active) | 72.9% (active) | 57.5% (active)
COc1ccc(NC(=O)COC(=O)Cc2c[nH]c3ccccc23)cc1Cl | 18.2% | 40.9% | 42.5% | -6.87%
Cc1cc(C)c2c(N)c3cccc(C)c3nc2n1 | 30.8% (active) | 105% (active) | 45.8% (active) | 89% (active)
CC1CCC2(CC1)NC(=O)N(CC(=O)Nc1ccc3c(c1)OCCCO3)C2=O (stereo not drawn) | 10.5% | 46.8% (active) | 44.8% (active) | -7.87%
CCN(CC)S(=O)(=O)c1ccc(N2CCCC2)c(NC(=O)c2ccc([N+](=O)[O-])o2)c1 | 19.4% | 55.4% (active) | 56.6% (active) | 10.5%
CN(C)c1ccc(C=c2c3ccccc3n3c2c2ccccc2[n+]3C)cc1 | 54.9% (active) | 107% (active) | 90.7% (active) | 91.7% (active)
O=C(Cc1ccc(S(=O)(=O)N2CCCC2)s1)Nc1cccc([N+](=O)[O-])c1 | 7.13% | 51.3% (active) | 46.5% (active) | 1.81%
COc1ccc(-c2c(C)nn3c(NC4CCCC4)cc(C)nc23)cc1OC | 25.9% | 62.9% (active) | 54.8% (active) | -3.44%
COc1cccc(NC(=O)N(C)C[C@H]2Oc3cc(C#Cc4ccncc4)ccc3S(=O)(=O)N([C@H](C)CO)C[C@H]2C)c1 | 28% (active) | 50.6% (active) | 44.8% (active) | -37%
O=C(COC(=O)C1CC(=O)N(Cc2ccccc2)C1)Nc1ccc2c(c1)OCO2 (stereo not drawn) | 6.45% | 50.9% (active) | 54.8% (active) | -9.97%
O=C1/C(=C/c2ccccc2)CN(C(=O)CCN2CCOCC2)C/C1=C\c1ccccc1 | 21.9% | 44.3% (active) | 56.7% (active) | 55.2% (active)
CCCOc1ccc(N)cc1N | 11.1% | 21.4% | 27% | -3.38%
Cc1cc(=O)oc2cc(O)cc(OCc3ccccc3)c12 | 26% | 51.7% (active) | 45.2% (active) | -8.41%
COc1ccc(Nc2nc(NCCN3CCOCC3)nc(Nc3ccc(OC)cc3)n2)cc1 | -1.42% | 42.9% (active) | 38.6% | 0.52%
COc1ccc(S(=O)(=O)N2CCCN(CC(=O)Nc3ccc(OC)c(Cl)c3)CC2)cc1 | 17.7% | 65.8% (active) | 57.7% (active) | -5.36%
CC(=O)Nc1cccc(-c2cc(NC=O)c3ncc(-c4cccc(C(C)=O)c4)n3c2)c1 | 29.1% (active) | 57.6% (active) | 53.2% (active) | -34.5%

SMILES | inhibition [1] | inhibition [2] | inhibition [3] | inhibition [4]
COc1ccc(CCNC(=O)CSc2nc3[nH]ncc3c(=O)n2-c2ccc(C)c(Cl)c2)cc1OC | 13.2% | 61.3% (active) | 56.5% (active) | -6.41%
CCOCC(=O)Nc1ccc(S(=O)(=O)NCCc2ccccc2)cc1 | 10.5% | 48.3% (active) | 43.2% (active) | 11.4%
COc1ccc(C2(C)NC(=O)N(CC(=O)NCCC3=CCCCC3)C2=O)cc1OC (stereo not drawn) | 7.18% | 67.2% (active) | 38.1% | 0.38%
COc1cc(-c2cc(C(=O)NCc3ccc(S(N)(=O)=O)cc3)c3ccccc3n2)cc(OC)c1OC | 27.1% | 20.3% | 23.5% | -26.4%
COc1ccccc1-c1cc(NC=O)c2ncc(-c3ccc(S(C)(=O)=O)cc3)n2c1 | 31.8% (active) | 42.8% (active) | 46.9% (active) | -33.2%
Cc1cc(=O)oc2cc(OCC(=O)N3CCN(C(=O)C4COc5ccccc5O4)CC3)ccc12 (stereo not drawn) | 21.1% | 49% (active) | 42.1% | -11%
CC(=O)Nc1cc(-c2ccc(F)cc2)cn2c(-c3ccc(S(C)(=O)=O)cc3)cnc12 | 12.6% | 51.4% (active) | 48.7% (active) | -16.1%
COc1cc2c(cc1OC)-c1c(OC)c(OC)cc3ccnc(c13)C2=O | 41.2% (active) | 68.4% (active) | 59% (active) | 25.4%
COc1cc(N)c2ncccc2c1Cl | -0.07% | 17.4% | 11.9% | 10.7%
COc1cc(C(=O)NN=Cc2ccc(N(C)C)cc2)cc(OC)c1OC | 37.3% (active) | 37.8% | 51.1% (active) | 22.3%
COc1ccc(OC)c(NC(=S)NCc2cccnc2)c1 | 1.82% | 35.9% | 33.3% | 0.37%
COc1cccc(C(C)(O)c2nc(-c3ccoc3)cs2)c1 (stereo not drawn) | -0.36% | 30.2% | 21.5% | -0.14%
OC(c1ccc2ccccc2n1)c1c(Cl)cccc1Cl (stereo not drawn) | 12.8% | 42.7% (active) | 41.4% | 17.8%
CCn1c(=S)sc2c(=O)n(CC(=O)Nc3ccc(Cl)cc3)c(C)nc21 | 6.76% | 55.2% (active) | 46.7% (active) | 19.1%
CCOc1ccc(NC(=O)COC(=O)CC2CCCCC2)cc1 | 9.8% | 44.4% (active) | 44.8% (active) | -6.37%
O=C(OCC(=O)N1CCN(C(=O)COC(=O)c2ccc(O)cc2O)CC1)c1ccc(O)cc1O | 14.4% | 61% (active) | 61.2% (active) | 3.8%
CC1CC(C)CN(c2cc(N(C)CCO)c([N+](=O)[O-])c3nonc23)C1 (stereo not drawn) | 13.7% | 64.2% (active) | 63.6% (active) | -3.82%
COCc1cc(C)n(CC(=O)Nc2ccc(N3CCOCC3)c(Cl)c2)c(=O)c1C#N | -4.28% | 40.5% | 40.9% | 6.57%
CC(=O)Nc1ccc(-c2ccnc3c2CC(C(=O)NCc2ccco2)O3)cc1 (stereo not drawn) | 48.1% (active) | 42.6% (active) | 44.6% (active) | 24.2%
COc1ccccc1OCc1nnc(SCC(=O)Nc2ccc(N3CCOCC3)cc2)n1C | -2.38% | 17.9% | 29.6% | -11.3%
CCCc1nnc2n1N=C(c1ccc(OC)c(OC)c1)CS2 | 4.71% | 38.7% | 26.3% | -24.8%
CCOc1ccc(CCNC(=O)COC(=O)COc2ccc(Br)cc2)cc1OCC | 4.03% | 49.1% (active) | 56.3% (active) | 4.38%
Nc1nc2ccccc2n1/N=C/c1ccc([N+](=O)[O-])s1 | -0.84% | 61.2% (active) | 65.1% (active) | -3.2%
COc1ccc(-n2c(/C=C(\C)O)nc(=O)c3c(C)cc(C)nc32)cc1 | 12.9% | 51.8% (active) | 37.2% | 16.7%
O=[N+]([O-])c1ccc(S(=O)Cc2ccccc2)c([N+](=O)[O-])c1 (stereo not drawn) | 8.41% | 43.5% (active) | 22.4% | 16.7%
O=C(Nc1ccc(NC(=O)c2ccc([N+](=O)[O-])o2)cc1Cl)c1ccco1 | 19.6% | 59.8% (active) | 73% (active) | -20.2%
